Screening results deposited in PubChem by several laboratories.
Anthrax LF prot: inhibitors of Bacillus anthracis lethal factor protease. AID 588501. actives 0.12% (n = 360,000). inhibition, % at 10 µM. multiplex microsphere protease cleavage assay, LF; note: plate controls were buffer without enzyme for full effect and enzyme alone for no effect
VHR inh abs: DUSP3 (human) phosphatase inhibition; recombinant VHR phosphatase, pNPP absorbance; inhibition, % at 13.3 µM; actives 0.52% (n = 290,000); in the data active = inhibition above about 50%
BoNT-A LC inh2: BoNT A light chain protease inhibition. multiplex microsphere protease substrate cleavage, flow cytometry. inhibition, % at 10 µM. actives 0.17% (n = 360,000). AID 588499; note: plate controls were buffer without enzyme for full effect and enzyme alone for no effect
MazF activator: activators of E. coli MazEF toxin-antitoxin RNase | FAM/BHQ RNA-DNA oligo cleavage fluorescence, 5 h | activation, % at 20 µM | actives 0.32% (n = 350,000) | AID 504720; in the data active = activation above about 50%
BoNT-F LC inh: inhibitors of Botulinum neurotoxin F light chain protease | Multiplex microsphere protease cleavage assay, flow cytometry | inhibition, % at 10 µM | actives 0.22% (n = 360,000) | AID 588497; in the data active = inhibition above about 35%, passing the limit was not always enough; inconclusive = no clear call, values can overlap the other calls; note: plate controls were buffer without enzyme for full effect and enzyme alone for no effect
Autofluor counter: flagged as autofluorescent in microsphere protease counterscreen. compound autofluorescence counterscreen, microsphere flow cytometry; stronger effect = higher value. fluorescence intensity (no concentration beside the values). actives 3.1% (n = 360,000). AID 624483; in the data active = fluorescence intensity above about 16000; inconclusive = no clear call, values can overlap the other calls
Starred values were filed as active, the others as inactive; ? = inconclusive; . = no result shown. Hits are enriched below; roughly 4.1% of the tested compounds scored in any of these assays. Cut-off read from the data, not from the text of the source, unless noted: active = inhibition above about 30%; inconclusive = no clear call, values can overlap the other calls; inactive = below that.

SMILES	Anthrax LF prot	VHR inh abs	BoNT-A LC inh2	MazF activator	BoNT-F LC inh	Autofluor counter
OCCN1CCN(c2ncnc3scc(-c4ccc(F)cc4)c23)CC1	-6	21	-1	7	0	3024
Cc1ccc(S(=O)(=O)NC(=O)NCc2ccco2)cc1	-4	.	0	6	1	2836
CC(C)C[C@H]1CN(CCCC[C@@H]2CNC(=O)C(=O)N2Cc2ccccc2)C(=O)C(=O)N1CCC1CCCCC1	-2	.	0	.	-4	5184
CCC(=NCCc1c[nH]c2ccccc12)c1c(O)n(C)c(=O)n(C)c1=O	0	43	0	2	2	22284*
O=C(CCCC(=O)OCC(Cl)=C(Cl)Cl)Nc1cccc(F)c1	-3	17	1	2	0	22287*
COc1ccc(/C=C/C(=O)NCCCNC(=O)/C=C/c2ccc(OC)c(OC)c2)cc1OC	-2	.	0	5	-4	5572
CC1(C)CC2(CCO1)C(Nc1ccccc1)=NC(=S)N2CC(N)=O (configuration not stated)	2	10	0	-5	-6	4236
O=[N+]([O-])c1ccc(/C=C/c2ccc3cccc(O)c3n2)cc1	-10	30	-2	92*	-12	3168
O=C(N/N=C/c1cc([N+](=O)[O-])ccc1O)c1cccc2cc[nH]c12	-4	4	0	-3	-1	3302
C=CCSc1ncccc1C(=O)NCCc1ccccc1	-8	44	-2	-3	-10	3101
O=C(CCC1CCCCC1)Nc1ccccc1-c1ccccc1	-4	10	?	-5	0	21102*
OC(CNCC1CCCO1)COc1ccc(OCC(O)CNCC2CCCO2)cc1 (configuration not stated)	-3	0	-1	160*	-9	2950
O=C(C1CCCN(Cc2cccc(F)c2)C1)N1CCCCC1 (configuration not stated)	-1	12	0	7	2	16903*
CCOc1nc(C)ccc1-c1noc(-c2ccco2)n1	-2	-2	2	6	2	20107*
CC(Nc1cc(N2CCCC2)ccc1[N+](=O)[O-])c1ccccc1 (configuration not stated)	-4	7	0	2	-11	2982
O=C(NCC1CCCO1)c1ccccc1NS(=O)(=O)c1ccc(Br)s1 (configuration not stated)	-4	.	0	2	1	3716
CC(=O)N1CCc2ccc(NC(=O)c3c(-c4c(Cl)cccc4Cl)noc3C)cc21	-6	-5	-3	8	?	4608
O=C(OC1CCCCC1)c1ccc2c(c1)C1C=CCC1C(C(=O)O)N2 (configuration not stated)	.	87*	.	.	.	.
COC(=O)c1sc2ncccc2c1OCc1ccccc1Cl	-7	-1	2	7	0	18888*
CC(C)OC(=O)c1cc2ccccc2[nH]1	3	4	-5	3	-4	21156*
CSc1nnc(-c2ccc(O)cc2)n1C	2	-10	5	12	4	21757*
Cc1ccc(C)c(C(=O)CCC(=O)NNC(=O)c2cccs2)c1	7	.	1	3	-2	8423
Cc1ccc(S(=O)(=O)N2CCN(C(=O)COC(=O)c3ccccc3OC(F)F)CC2)c(C)c1	-4	.	0	1	-4	3452
Cc1cc(C)cc(NC(=O)C(OC(=O)c2ccc(NC(=O)CC#N)cc2)c2ccccc2)c1 (configuration not stated)	1	.	1	-19	-7	?
CC(C)(C)NC(=O)C(c1cccs1)N(Cc1ccco1)C(=O)c1csnn1 (configuration not stated)	-3	-15	-2	-9	26	3181
SMILES	Anthrax LF prot	VHR inh abs	BoNT-A LC inh2	MazF activator	BoNT-F LC inh	Autofluor counter
CCOC(=O)C1CCCN(C(=O)c2ccc(OCC)cc2)C1 (configuration not stated)	1	27	-1	8	-2	24552*
Nc1nc(Br)c2c(F)cccc2c1-c1ccc(F)cc1	0	19	3	7	2	22286*
O=C(O)c1cc(Nc2nc(N3CCOCC3)nc(N3CCOCC3)n2)ccc1Cl	-2	8	0	-3	-8	5301
Cc1ccc(OCC(=O)OCC(=O)NC2CC2)cc1C	-5	.	0	3	1	3952
COc1cccc(CN2CCN(c3ncccn3)CC2)c1	-2	15	0	4	-3	22009*
Cc1ccc(NCCC(=O)c2ccc(Cl)cc2)cc1C	-1	6	-1	-9	-6	24235*
Brc1ccc(Oc2nnnn2-c2ccccc2)cc1	-1	21	-1	5	9	4232
COc1ccc(NC(=O)/C(=C\c2ccccc2)NC(=O)c2ccco2)cc1	-2	22	1	5	8	3889
O=C(NC1CCCC1)c1cnn2c(C(F)(F)F)cc(-c3ccco3)nc12	-1	11	2	7	2	20185*
Cc1cccc(CN2CCN([C@@H]3CS(=O)(=O)N[C@H]3COCc3ccccc3)CC2)c1	-7	.	0	.	0	6030
O=C(N1CCOCC1)N1CCN(c2nc(-c3ccccc3)cs2)CC1	2	3	1	-2	0	22285*
CC(C)(C)c1ccc(/C=C(\C#N)C(=O)Nc2ccccn2)cc1	-8	-2	-1	15	-9	3996
CCc1ccc(-c2nc(CN3CCC(C(=O)NCc4ccccc4OC)CC3)c(C)o2)cc1	1	20	?	-7	-2	25156*
Cc1onc(-c2ccccc2Cl)c1C(=O)N1CCN(c2ccc(F)cc2)CC1	1	19	0	2	-2	5814
CSc1ncnc2c1ncn2CCCNc1ccc(C)c(C)c1	-6	.	0	3	-6	3025
O=C(c1ccc(N2CCCCC2)c([N+](=O)[O-])c1)N1CCOCC1	-3	24	0	3	1	16276*
C[C@@H](c1ccccc1)N1C[C@H]2CCCN2c2cc(Br)ccc2S1(=O)=O	-4	.	0	5	5	3524
CC(C)C12CN3CCN(CC(C3)C1O)C2 (configuration not stated)	-2	0	-2	9	-5	16737*
CCOC(=O)Cn1c(=O)oc2cc(S(=O)(=O)Nc3cc(OCC)ccc3OCC)ccc21	-3	3	?	-3	-3	16486*
COc1ccc2nc(C)cc(Nc3ccc(C)cc3)c2c1	8	20	-2	15	?	3745
CCN(CC)C(=O)C1=C(C)N(CCCN2CCCC2=O)C(=O)C(CC(=O)NC2CCCC2)C1 (configuration not stated)	6	.	-1	2	-4	3331
Cc1cc2oc(=O)cc(CN3CCN(c4ccc(Cl)c(Cl)c4)CC3)c2cc1Cl	2	.	0	.	-5	4184
COc1ccccc1N1CCN(CC(O)COc2c(OC)cccc2OC)CC1 (configuration not stated)	-1	15	1	3	1	19582*
C=CCn1c(SCC(=O)N2CCOCC2)nc2sc(C)c(C)c2c1=O	4	51*	-1	7	-18	3538
CCOc1nc2cnccc2n(CC(=O)Nc2c(C)cccc2CC)c1=O	-1	1	2	5	-3	5769
Cc1ccc(S(=O)(=O)CNC(=S)c2cccc(C)c2)cc1	-2	31	-1	3	-7	10274
CC(=O)NC(C)C(c1cccs1)N1CCN(c2ccccc2)CC1 (configuration not stated)	-2	32	?	4	1	16460*
